# From paper PMC7862700, “An all-to-all approach to the identification of sequence-specific readers for epigenetic DNA modifications on cytosine”
# Key:
# Experiment in all cases: DAPPL (digital affinity profiling via proximity ligation, sequencing); 10 mM Tris-HCl pH 7.5, 50 mM NaCl, 1 mM DTT, 4% glycerol, room temperature, 30 min; GST-TFs on glutathione beads, 16-mer random dsDNA library, 0.1% formaldehyde crosslink after washing; high values mean tight binding
# [1] = molecular target: T1, FLI1 (Homo sapiens, UniProt Q01543 1-452); conditions: protein: recombinant; tags: N-terminal GST; dsDNA, one strand shown
# T1 sequence: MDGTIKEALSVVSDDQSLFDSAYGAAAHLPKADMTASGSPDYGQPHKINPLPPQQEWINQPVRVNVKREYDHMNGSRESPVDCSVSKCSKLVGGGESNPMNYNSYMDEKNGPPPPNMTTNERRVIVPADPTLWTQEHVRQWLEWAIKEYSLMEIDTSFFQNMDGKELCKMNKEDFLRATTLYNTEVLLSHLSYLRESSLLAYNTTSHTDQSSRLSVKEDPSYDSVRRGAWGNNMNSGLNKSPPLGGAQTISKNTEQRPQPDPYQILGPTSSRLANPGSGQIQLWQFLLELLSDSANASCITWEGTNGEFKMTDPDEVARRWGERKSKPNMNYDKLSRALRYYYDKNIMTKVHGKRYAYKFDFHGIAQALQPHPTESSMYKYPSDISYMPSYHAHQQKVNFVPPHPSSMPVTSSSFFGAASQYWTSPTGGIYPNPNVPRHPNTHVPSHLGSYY
# Method in brief: (§1)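 A tag-only sample was pooled with DNA-barcoded human transcription factors that had been expressed in yeast as GST fusions and captured on glutathione beads. The pools were incubated for 30 min at room temperature with 200 nmole of a random double-stranded 16-mer DNA library in Tris/NaCl/DTT/glycerol buffer, then washed, crosslinked with 0.1% formaldehyde, proximity-ligated (BsaI/T4 ligase, 1 h, 37 °C), PCR-amplified and sequenced on an Illumina NextSeq500. Binding signal is each hexamer's read frequency for a factor divided by its frequency for the tag-only sample.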
# [2] = molecular target: T2, ELK1 (Homo sapiens, UniProt P19419 1-428); conditions: protein: recombinant; tags: N-terminal GST; dsDNA, one strand shown
# T2 sequence: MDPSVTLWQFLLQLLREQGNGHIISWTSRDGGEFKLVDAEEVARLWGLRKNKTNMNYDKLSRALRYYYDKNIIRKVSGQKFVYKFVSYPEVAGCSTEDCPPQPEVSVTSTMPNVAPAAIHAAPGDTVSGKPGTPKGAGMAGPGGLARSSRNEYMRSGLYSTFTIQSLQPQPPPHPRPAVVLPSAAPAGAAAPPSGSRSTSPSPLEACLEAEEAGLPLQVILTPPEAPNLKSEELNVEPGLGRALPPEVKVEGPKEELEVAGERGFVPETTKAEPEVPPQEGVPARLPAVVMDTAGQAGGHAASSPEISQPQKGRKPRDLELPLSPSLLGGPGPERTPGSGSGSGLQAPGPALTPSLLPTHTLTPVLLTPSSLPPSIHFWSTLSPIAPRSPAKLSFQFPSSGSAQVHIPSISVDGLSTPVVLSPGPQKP
# Method in brief: as §1
# [3] = molecular target: T3, GABPA (Homo sapiens, UniProt Q06546 1-454); conditions: protein: recombinant; tags: N-terminal GST; dsDNA, one strand shown
# T3 sequence: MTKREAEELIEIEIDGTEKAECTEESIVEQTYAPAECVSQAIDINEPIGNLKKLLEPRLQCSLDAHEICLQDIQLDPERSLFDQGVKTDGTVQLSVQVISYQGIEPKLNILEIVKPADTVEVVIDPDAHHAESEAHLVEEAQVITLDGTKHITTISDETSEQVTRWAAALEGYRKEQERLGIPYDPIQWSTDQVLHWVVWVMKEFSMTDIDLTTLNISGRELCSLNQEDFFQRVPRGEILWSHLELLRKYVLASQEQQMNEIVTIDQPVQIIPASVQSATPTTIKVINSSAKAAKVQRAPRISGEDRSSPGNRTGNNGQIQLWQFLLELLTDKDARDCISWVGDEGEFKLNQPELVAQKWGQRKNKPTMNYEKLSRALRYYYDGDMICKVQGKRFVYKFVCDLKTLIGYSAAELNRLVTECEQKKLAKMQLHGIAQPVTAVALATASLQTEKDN
# Method in brief: as §1
# [4] = molecular target: T4, ERG (Homo sapiens, UniProt P11308 1-479); conditions: protein: recombinant; tags: N-terminal GST; dsDNA, one strand shown
# T4 sequence: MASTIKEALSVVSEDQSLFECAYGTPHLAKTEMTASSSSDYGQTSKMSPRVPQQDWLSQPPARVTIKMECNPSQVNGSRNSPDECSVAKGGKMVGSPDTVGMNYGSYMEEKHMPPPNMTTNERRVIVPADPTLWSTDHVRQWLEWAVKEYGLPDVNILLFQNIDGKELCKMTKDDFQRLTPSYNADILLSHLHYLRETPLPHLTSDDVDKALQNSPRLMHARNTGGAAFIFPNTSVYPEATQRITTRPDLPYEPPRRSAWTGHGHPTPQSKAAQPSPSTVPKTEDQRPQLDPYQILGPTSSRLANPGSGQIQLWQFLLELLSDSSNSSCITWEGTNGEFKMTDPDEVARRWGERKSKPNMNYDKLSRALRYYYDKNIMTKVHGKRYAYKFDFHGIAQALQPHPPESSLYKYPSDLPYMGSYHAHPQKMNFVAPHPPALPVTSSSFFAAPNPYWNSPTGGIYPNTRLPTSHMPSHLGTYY
# Method in brief: as §1
# [5] = molecular target: ELF1 (Homo sapiens, UniProt P32519 1-619); conditions: protein: recombinant; tags: N-terminal GST; dsDNA, one strand shown
# Method in brief: as §1
# [6] = molecular target: T5, EHF (Homo sapiens, UniProt Q9NZC4 1-300); conditions: protein: recombinant; tags: N-terminal GST; dsDNA, one strand shown
# T5 sequence: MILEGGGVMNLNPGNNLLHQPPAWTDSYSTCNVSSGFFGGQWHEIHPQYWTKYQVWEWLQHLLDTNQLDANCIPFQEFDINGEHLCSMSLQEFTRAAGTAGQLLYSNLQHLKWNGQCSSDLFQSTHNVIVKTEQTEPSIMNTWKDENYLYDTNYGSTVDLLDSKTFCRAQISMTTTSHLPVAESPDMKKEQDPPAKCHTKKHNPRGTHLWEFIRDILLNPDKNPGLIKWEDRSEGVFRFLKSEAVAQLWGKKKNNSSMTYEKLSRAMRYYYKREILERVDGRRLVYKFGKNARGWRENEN
# Method in brief: as §1
# [7] = molecular target: SPI1 (Homo sapiens, UniProt P17947 1-270); conditions: protein: recombinant; tags: N-terminal GST; dsDNA, one strand shown
# Method in brief: as §1
# [8] = molecular target: SPIB (Homo sapiens, UniProt Q01892 1-262); conditions: protein: recombinant; tags: N-terminal GST; dsDNA, one strand shown
# Method in brief: as §1
# [9] = molecular target: T6, ELK3 (Homo sapiens, UniProt P41970 1-407); conditions: protein: recombinant; tags: N-terminal GST; dsDNA, one strand shown
# T6 sequence: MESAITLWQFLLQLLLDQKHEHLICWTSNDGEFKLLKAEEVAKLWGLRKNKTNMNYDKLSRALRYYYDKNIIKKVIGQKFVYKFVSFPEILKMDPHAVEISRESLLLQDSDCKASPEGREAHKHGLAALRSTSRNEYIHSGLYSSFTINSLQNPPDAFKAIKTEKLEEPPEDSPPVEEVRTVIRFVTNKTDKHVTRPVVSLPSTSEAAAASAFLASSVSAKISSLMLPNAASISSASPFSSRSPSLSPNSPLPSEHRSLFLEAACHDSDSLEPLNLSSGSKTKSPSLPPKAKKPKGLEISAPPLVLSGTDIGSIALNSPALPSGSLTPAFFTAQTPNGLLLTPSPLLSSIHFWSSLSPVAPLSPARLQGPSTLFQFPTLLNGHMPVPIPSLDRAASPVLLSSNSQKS
# Method in brief: as §1
# [10] = molecular target: T7, FEV (Homo sapiens, UniProt Q99581 1-238); conditions: protein: recombinant; tags: N-terminal GST; dsDNA, one strand shown
# T7 sequence: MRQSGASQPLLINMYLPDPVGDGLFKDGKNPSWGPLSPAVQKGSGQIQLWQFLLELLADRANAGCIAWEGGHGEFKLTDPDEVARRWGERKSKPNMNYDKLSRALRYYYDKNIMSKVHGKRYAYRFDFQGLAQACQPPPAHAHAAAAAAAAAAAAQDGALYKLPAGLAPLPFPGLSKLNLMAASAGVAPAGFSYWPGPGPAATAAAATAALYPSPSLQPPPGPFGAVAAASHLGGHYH
# Method in brief: as §1
# [11] = molecular target: ETV5 (Homo sapiens, UniProt P41161 1-510); conditions: protein: recombinant; tags: N-terminal GST; dsDNA, one strand shown
# Method in brief: as §1
# [12] = molecular target: HSF1 (Homo sapiens, UniProt Q00613 1-529); conditions: protein: recombinant; tags: N-terminal GST; chain copies: 3; dsDNA, one strand shown
# Method in brief: as §1
# [13] = molecular target: T8, SPIC (Homo sapiens, UniProt Q8N5J4 1-248); conditions: protein: recombinant; tags: N-terminal GST; dsDNA, one strand shown
# T8 sequence: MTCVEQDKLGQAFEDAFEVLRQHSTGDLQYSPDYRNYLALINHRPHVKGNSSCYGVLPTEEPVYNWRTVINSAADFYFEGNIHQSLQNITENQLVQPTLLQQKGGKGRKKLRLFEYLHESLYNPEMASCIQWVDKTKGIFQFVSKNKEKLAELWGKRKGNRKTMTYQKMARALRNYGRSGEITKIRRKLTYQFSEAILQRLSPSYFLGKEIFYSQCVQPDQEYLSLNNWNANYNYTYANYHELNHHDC
# Method in brief: as §1
# [14] = molecular target: ELF4 (Homo sapiens, UniProt Q99607 1-663); conditions: protein: recombinant; tags: N-terminal GST; dsDNA, one strand shown
# Method in brief: as §1
# [15] = molecular target: T9, ELK4 (Homo sapiens, UniProt P28324-2 1-405); conditions: protein: recombinant; tags: N-terminal GST; dsDNA, one strand shown
# T9 sequence: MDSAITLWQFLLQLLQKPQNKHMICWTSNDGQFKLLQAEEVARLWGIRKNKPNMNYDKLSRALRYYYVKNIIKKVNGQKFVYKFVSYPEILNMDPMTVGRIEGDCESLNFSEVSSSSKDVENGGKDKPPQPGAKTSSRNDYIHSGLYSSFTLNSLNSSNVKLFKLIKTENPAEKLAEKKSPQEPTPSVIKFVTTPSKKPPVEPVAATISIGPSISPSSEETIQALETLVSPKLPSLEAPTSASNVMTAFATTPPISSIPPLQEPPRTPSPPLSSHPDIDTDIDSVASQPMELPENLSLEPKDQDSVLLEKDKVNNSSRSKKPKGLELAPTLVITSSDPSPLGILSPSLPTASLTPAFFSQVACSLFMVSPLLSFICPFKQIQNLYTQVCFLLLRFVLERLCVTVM
# Method in brief: as §1
# [16] = molecular target: T10, ETV2 (Homo sapiens, UniProt O00321 1-342); conditions: protein: recombinant; tags: N-terminal GST; dsDNA, one strand shown
# T10 sequence: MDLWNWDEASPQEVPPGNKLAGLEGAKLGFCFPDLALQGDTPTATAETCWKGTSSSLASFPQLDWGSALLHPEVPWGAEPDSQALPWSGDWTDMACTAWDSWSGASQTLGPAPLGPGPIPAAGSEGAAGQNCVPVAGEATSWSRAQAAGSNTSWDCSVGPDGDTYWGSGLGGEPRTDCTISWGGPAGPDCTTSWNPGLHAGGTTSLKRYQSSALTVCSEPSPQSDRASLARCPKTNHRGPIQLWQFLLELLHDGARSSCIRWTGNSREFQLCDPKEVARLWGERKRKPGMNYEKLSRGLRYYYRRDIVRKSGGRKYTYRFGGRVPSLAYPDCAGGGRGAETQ
# Method in brief: as §1
# [17] = molecular target: T11, ELF3 (Homo sapiens, UniProt P78545 1-371); conditions: protein: recombinant; tags: N-terminal GST; dsDNA, one strand shown
# T11 sequence: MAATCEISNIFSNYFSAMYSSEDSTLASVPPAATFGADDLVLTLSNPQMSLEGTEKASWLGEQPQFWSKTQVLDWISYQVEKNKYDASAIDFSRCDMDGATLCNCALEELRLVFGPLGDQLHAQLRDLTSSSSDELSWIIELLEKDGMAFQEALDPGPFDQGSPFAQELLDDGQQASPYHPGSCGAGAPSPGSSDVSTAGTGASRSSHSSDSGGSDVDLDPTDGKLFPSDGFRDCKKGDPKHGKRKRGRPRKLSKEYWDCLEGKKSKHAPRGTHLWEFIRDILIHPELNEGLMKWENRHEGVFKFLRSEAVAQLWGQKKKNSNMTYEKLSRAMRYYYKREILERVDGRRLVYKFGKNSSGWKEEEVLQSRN
# Method in brief: as §1
# [18] = molecular target: CRX (Homo sapiens, UniProt O43186 1-299); conditions: protein: recombinant; tags: N-terminal GST; dsDNA, one strand shown
# Method in brief: as §1
# [19] = molecular target: ETV1 (Homo sapiens, UniProt P50549 1-477); conditions: protein: recombinant; tags: N-terminal GST; dsDNA, one strand shown
# Method in brief: as §1
# ELF1, sequence (P32519 whole entry): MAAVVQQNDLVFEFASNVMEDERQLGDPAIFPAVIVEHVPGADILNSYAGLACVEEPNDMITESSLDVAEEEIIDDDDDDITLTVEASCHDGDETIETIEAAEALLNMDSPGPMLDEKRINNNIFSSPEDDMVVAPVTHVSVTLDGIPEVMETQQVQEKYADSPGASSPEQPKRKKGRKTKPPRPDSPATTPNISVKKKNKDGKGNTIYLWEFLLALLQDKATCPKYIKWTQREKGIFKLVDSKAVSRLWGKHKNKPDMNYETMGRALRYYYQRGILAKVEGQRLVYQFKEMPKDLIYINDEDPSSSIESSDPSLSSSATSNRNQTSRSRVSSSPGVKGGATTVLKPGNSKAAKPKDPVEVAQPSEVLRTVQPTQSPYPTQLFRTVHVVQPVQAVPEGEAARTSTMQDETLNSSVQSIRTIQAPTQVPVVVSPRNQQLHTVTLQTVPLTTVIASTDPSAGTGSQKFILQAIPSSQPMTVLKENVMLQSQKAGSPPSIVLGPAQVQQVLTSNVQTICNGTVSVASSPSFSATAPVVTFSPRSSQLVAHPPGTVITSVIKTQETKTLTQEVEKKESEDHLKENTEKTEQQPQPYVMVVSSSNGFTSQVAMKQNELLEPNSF
# ETV1, sequence (P50549 whole entry): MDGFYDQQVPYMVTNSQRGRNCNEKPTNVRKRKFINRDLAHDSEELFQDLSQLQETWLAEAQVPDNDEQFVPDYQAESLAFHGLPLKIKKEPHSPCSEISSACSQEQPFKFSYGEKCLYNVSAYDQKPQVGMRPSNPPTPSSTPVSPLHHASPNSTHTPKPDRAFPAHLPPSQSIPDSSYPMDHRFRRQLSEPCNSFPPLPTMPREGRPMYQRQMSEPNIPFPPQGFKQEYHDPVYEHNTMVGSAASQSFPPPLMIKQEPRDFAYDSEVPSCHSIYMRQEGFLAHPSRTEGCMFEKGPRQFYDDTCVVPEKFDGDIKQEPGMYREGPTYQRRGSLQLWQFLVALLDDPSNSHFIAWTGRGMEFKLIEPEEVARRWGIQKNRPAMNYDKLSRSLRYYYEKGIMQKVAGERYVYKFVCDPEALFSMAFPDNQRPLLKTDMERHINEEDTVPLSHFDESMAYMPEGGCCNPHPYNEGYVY
# ELF4, sequence (Q99607 whole entry): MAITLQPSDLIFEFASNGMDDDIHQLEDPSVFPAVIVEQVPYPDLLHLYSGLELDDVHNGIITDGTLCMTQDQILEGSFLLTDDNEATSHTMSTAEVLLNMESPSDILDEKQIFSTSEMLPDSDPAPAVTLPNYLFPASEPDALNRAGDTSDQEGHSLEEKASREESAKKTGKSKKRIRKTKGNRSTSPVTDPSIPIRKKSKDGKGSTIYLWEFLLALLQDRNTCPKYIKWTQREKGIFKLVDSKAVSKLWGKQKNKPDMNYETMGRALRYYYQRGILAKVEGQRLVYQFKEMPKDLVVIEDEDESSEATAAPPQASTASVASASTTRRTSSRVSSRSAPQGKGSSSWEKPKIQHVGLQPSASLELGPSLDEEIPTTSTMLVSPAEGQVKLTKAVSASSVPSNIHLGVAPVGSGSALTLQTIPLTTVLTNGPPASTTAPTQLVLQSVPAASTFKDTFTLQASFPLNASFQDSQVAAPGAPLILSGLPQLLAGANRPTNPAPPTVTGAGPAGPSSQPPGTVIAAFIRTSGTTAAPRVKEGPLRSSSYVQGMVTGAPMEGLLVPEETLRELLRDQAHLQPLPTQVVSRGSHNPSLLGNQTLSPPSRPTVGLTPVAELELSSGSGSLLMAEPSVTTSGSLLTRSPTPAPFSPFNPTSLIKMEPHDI
# ETV5, sequence (P41161 whole entry): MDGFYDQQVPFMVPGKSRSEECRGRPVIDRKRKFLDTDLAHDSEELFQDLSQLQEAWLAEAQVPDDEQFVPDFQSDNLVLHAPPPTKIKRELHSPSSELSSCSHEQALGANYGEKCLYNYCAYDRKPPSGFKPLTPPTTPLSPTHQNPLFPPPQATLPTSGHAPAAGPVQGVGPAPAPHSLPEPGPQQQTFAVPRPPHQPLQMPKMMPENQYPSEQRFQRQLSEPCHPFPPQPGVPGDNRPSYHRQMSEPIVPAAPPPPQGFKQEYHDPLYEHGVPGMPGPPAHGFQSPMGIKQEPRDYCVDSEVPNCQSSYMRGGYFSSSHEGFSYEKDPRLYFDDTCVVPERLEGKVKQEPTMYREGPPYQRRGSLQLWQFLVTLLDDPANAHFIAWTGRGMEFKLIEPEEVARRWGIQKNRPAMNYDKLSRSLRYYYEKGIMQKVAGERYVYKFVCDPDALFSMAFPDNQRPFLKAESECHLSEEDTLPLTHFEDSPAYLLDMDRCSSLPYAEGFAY
# CRX, sequence (O43186 whole entry): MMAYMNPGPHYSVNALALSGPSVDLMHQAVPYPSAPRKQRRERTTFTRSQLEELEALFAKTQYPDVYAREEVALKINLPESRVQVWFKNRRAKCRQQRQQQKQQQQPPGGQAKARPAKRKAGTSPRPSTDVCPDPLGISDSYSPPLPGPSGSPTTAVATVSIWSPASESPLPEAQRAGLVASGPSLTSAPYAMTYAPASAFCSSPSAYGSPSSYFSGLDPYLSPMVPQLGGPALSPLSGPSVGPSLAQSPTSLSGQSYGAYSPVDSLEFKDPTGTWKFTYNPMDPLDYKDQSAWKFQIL
# HSF1, sequence (Q00613 whole entry): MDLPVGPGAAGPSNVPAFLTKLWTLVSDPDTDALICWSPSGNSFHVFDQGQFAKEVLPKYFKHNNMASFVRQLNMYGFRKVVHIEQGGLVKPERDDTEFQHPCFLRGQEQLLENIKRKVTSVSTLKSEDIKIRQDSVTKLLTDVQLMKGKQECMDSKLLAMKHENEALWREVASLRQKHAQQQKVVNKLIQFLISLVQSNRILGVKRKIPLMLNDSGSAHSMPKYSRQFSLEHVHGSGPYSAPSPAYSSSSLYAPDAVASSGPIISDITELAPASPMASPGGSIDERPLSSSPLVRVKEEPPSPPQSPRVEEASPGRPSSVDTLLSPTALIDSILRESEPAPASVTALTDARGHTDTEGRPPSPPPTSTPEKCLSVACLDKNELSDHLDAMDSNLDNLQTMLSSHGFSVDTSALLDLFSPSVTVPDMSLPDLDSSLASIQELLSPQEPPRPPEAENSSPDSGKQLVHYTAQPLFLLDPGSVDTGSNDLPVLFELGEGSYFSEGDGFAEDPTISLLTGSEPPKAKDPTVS
# SPIB, sequence (Q01892 whole entry): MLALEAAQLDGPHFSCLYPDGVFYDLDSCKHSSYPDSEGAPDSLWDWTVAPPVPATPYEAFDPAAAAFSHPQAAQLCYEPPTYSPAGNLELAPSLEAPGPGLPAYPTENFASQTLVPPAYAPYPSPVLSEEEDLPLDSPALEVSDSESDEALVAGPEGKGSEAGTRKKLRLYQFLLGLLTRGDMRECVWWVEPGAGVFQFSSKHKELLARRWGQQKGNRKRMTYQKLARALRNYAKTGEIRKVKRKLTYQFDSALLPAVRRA
sequence,measurement,setting,value
CTTAGG,binding signal,[1],"1.1 fold enrichment (6-mer frequency, TF over GST control)"
same,binding signal,[2],"1.12 fold enrichment (6-mer frequency, TF over GST control)"
same,binding signal,[3],"1.15 fold enrichment (6-mer frequency, TF over GST control)"
same,binding signal,[4],"1.19 fold enrichment (6-mer frequency, TF over GST control)"
same,binding signal,[5],"1.17 fold enrichment (6-mer frequency, TF over GST control)"
same,binding signal,[6],"1.14 fold enrichment (6-mer frequency, TF over GST control)"
same,binding signal,[7],"1.09 fold enrichment (6-mer frequency, TF over GST control)"
same,binding signal,[8],"1.08 fold enrichment (6-mer frequency, TF over GST control)"
same,binding signal,[9],"1.05 fold enrichment (6-mer frequency, TF over GST control)"
same,binding signal,[10],"1.11 fold enrichment (6-mer frequency, TF over GST control)"
same,binding signal,[11],"1.15 fold enrichment (6-mer frequency, TF over GST control)"
same,binding signal,[12],"1.29 fold enrichment (6-mer frequency, TF over GST control)"
same,binding signal,[13],"1.3 fold enrichment (6-mer frequency, TF over GST control)"
same,binding signal,[14],"1.16 fold enrichment (6-mer frequency, TF over GST control)"
same,binding signal,[15],"1.04 fold enrichment (6-mer frequency, TF over GST control)"
same,binding signal,[16],"1.23 fold enrichment (6-mer frequency, TF over GST control)"
same,binding signal,[17],"1.49 fold enrichment (6-mer frequency, TF over GST control)"
same,binding signal,[18],"1.8 fold enrichment (6-mer frequency, TF over GST control)"
same,binding signal,[19],"1.19 fold enrichment (6-mer frequency, TF over GST control)"
